This is an account of results in PubChem BioAssay (NCI).

Structures are written as SMILES. “And” between values parts separate entries of the source, which are not always exact repeats. Equal entries are not always repeated. About 83,000 compounds went through this panel and 20% of them were active in at least one assay; those are over-represented in the sample as a whole.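 Results are percent growth after 48 hours of single-concentration exposure. 100 means growth as in untreated cells, lower positive values show inhibition; negative values down to -100 show cell death.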 The source made the active and inactive calls. How the source made its calls: active means growth percent below 10; inactive means the rest.

This assay relates to MDA-MB-468 breast. Put plainly: NCI-60 one-dose screen, 48 h (100 = growth as untreated, 0 = no growth, -100 = all killed). The conditions noted are these: 10 µM unless noted.
For `CC(C)(C)OC(=O)N1CCc2c(sc3ncnc(N/N=C/c4ccc(Br)cc4)c23)C1`, the growth was 24.9% (inactive).

As to `Nc1nc(N)c2c(n1)NC(c1cccc(Nc3ccnc4cc(C(F)(F)F)ccc34)c1)CC(c1ccc(Cl)cc1)=N2` (stereo not given), the growth was 21.5% (inactive).

Consider `Clc1cccc(Cl)c1CSc1nc2ccccc2n2cccc12`, for which the growth was 18.9% (inactive).

For `COc1ccc2nc(C)cc(Nc3ccccc3O)c2c1`, the growth was 63.5% (inactive).

As to `Cc1ccccc1Nc1cc(O)c2c(=O)cc(-c3ccccc3)oc2c1`, the growth was -2.12% (active).

`CC(=O)Nc1scc[n+]1Cc1ccccc1`: the growth was 103% (inactive).

In the case of `CCNNC(=O)[C@@H]1[C@H](c2cc(OC)c(OC)c(OC)c2)c2cc3c(cc2[C@H](O)[C@H]1CO)OCO3`, the growth is 7.05% (active).

Take `Cc1cnc(C=O)c2cccc([N+](=O)[O-])c12`: the growth was 89.7% (inactive).

On to `CCOc1ccc(/C=N\N2CCCCCC2)cc1OCC`, for which the growth is 111% (inactive).

Regarding `COc1ccc(C/C(C)=C(\c2ccc(Cl)cc2)c2ccc(OCCN3CCCCC3)cc2)cc1`, the growth was 98.2% (inactive).

Regarding `NC(=O)CN1C(=O)c2ccccc2C1=O`, the growth was 107% (inactive).

`Cc1n(Cc2ccc3ccccc3c2)c2ccccc2[n+]1Cc1ccc2ccccc2c1`: the growth is -60.8% (active).

Turning to `CC(=O)c1ccc(Nc2nc(Cl)nc(Oc3c(Cl)cccc3Cl)n2)cc1`, the growth is 93.3% (inactive).

As to `NS(=O)(=O)c1ccc(C2C3=C(CCCC3=O)OC3=C2C(=O)c2ccccc2C3=O)cc1` (stereo not given), the growth is -47.4% (active).

Turning to `O=c1ccn(C2CCCO2)c(=O)[nH]1` (stereo not given), the growth is 104% (inactive).

Consider `Cc1ccc(S(=O)(=O)Nc2ccc(Cl)cc2)cc1`, for which the growth was 107% (inactive).

Turning to `O=C(NOCCO)c1cc(CN2OCCCC2=O)c(F)c(F)c1Nc1ccc(I)cc1F`, the growth was 114% (inactive).

`CC(C)(C)n1cc(-c2ccnc(NCCCNS(=O)(=O)c3ccc(C(F)(F)F)cc3)c2)c(-c2cccc(O)c2)n1`: the growth is 11.8% (inactive).

Take `COc1cc2ncnc(Nc3ccc(S(=O)(=O)Nc4cc(C)on4)cc3)c2cc1OCCCN1CCOCC1`: the growth is 103% (inactive).

`NS(=O)(=O)N(c1cc(C(F)(F)F)cc(C(F)(F)F)c1)C1CCN(Cc2ccc(C(F)(F)F)cc2)CC1`: the growth was -42.5% (active).

Turning to `N#Cc1c(-c2ccc(F)cc2)c(C#N)c2c(C#N)c(N)nn2c1N`, the growth is 83.5% (inactive).

Take `N=C(N)c1ccc(-c2ccc(-c3ccc(Cl)c(Cl)c3)s2)nc1`: the growth was -65.4% (active).

For the compound `CC1=CCC(OC(=O)C(C)(C)CCC(O)(C(=O)OC2(C(C)C)CCC3(C)OC3C2)C(C)C)(C(C)C)CC1` (stereo not given), the growth was -64.4% (active).

Consider `Cc1ccc(C2=N[C@H]3CCC[C@@H]3N(c3ccccc3)C(C(Cl)Cl)=N2)cc1`, for which the growth is 116% (inactive).

With `C=C(C)[C@@H]1CC[C@]2(C(=O)N3CCNCC3)CC[C@]3(C)[C@H](CC[C@@H]4[C@@]5(C)C/C(=C/c6ccncc6)C(=O)C(C)(C)[C@@H]5CC[C@]43C)[C@@H]12`, the growth was 95% (inactive).

Turning to `Cc1ccc(-c2nc(C(Cl)Cl)nc3cc(-c4ccccc4)nn23)cc1`, the growth was -54.2% (active).

Turning to `Cc1ccc2nc(Cl)c(Cn3nnnc3SCc3ccccc3)cc2c1`, the growth is 90.4% (inactive).

As for `CC(=O)Oc1ccc(Nc2c3ccccc3nc3ccccc23)cc1`, the growth was -25.6% (active).

Consider `CCn1cc(CNc2ccc(C(=O)Nc3ccc4ccccc4c3)cc2)c(C)n1`, for which the growth is 24.5% (inactive).

As for `COc1cc(C(=O)/C=C/c2c(-c3ccc(F)cc3)nc3sccn23)cc(OC)c1OC`, the growth was 12.8% (inactive).

Consider `O=C(NCCNc1nccc(-c2c(-c3cccc(O)c3)nc3sccn23)n1)c1ccc(N2CCOCC2)c(C(F)(F)F)c1`, for which the growth was 50.2% (inactive).

Consider `CC(C)Cc1ccc(C(C)C(=O)NCc2ccc(Cn3c(=O)sn(CCCCl)c3=O)cc2)cc1` (stereo not given), for which the growth was 80.8% (inactive) and -83.8% (active).

`O=c1c2cccc3c(N4CCCC4)ccc(c32)c2nc3ccccc3n12`: the growth was 80.3% (inactive).

For `N=C1c2nc3n(c2C(=O)c2nc4n(c21)CCCCC4)CCCCC3`, the growth was 99.8% (inactive).

For `CC(=O)O[C@]1(C)CC[C@H]2[C@H](CNCCc3ccc(Cl)cc3)C(=O)O[C@@H]2C2=C(C)C(=O)C[C@H]21`, the growth is 47.3% (inactive).

`COc1ccc(C(=O)N2NC(=O)/C(=C/c3cn(-c4ccccc4)nc3-c3ccccc3)N=C2c2ccccc2)cc1`: the growth was 95.7% (inactive).

For the compound `COc1ccc2[nH]c(=O)c(CN3CCN(c4nccc(-c5ccc(Cl)cc5)n4)CC3)cc2c1`, the growth was 88.6% (inactive).

Consider `COCCCNc1nc(NC(=O)c2cc(OC)cc(OC)c2)cc(-c2cccnc2)n1`, for which the growth was 94.8% (inactive).

With `C#CCn1cc(C=C2C(=O)N(C)C(=O)N(C)C2=O)c2cc(Cl)ccc21`, the growth was 103% (inactive).

As for `C(=C\c1ccncc1)/c1ccncc1`, the growth is 92.6% (inactive).
